Measurements taken from PubChem BioAssay (Tox21).
Several values for one entry are separate records, joined by “and”; a condition that tells them apart may be missing. Equal entries are not always repeated. Activity calls are given as the source filed them. A call without a number means that no potency is given here. Unless noted, the call rests on the fitted dose curve; in most records, active means well fitted curve in the direction sought with a large enough effect in the repeat runs; inconclusive means weak or mixed curves; inactive means no such curve, though single readings can be large; an effect the other way counts as inactive or inconclusive.

Columns and labels:
[1] = qHTS assay for small molecule disruptors of the mitochondrial membrane potential (AID 720635); further: potency means the concentration at half of the fitted maximal effect
Procedure, shortened: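 HepG2 cells (2,000/well) attached overnight at 37C, then took compound for 1 hr at 37C, 5% CO2. Mito-MPS dye was added for 30 min; fluorescence was read at 490/535 nm (monomers) and 540/590 nm (aggregates).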

[2] = qHTS assay to test for compound auto fluorescence at 535 nm (green) in HepG2 cells (AID 720675)
[3] = qHTS assay to test for compound auto fluorescence at 590 nm (red) in HEK293 cells (AID 720679)
Procedure, shortened: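 Red autofluorescence, HEK293 cells: 2,000 cells/well; attach 4-5 hr 37C; add 23 nL cpd or DMSO; incubate o/n 37C 5% CO2; read Ex540/Em590; Rose Bengal sodium reference.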

[4] = qHTS assay to test for compound auto fluorescence at 460 nm (blue) in HEK293 cell free culture (AID 720681)
Procedure, shortened: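 Test compounds were pinned into cell-free culture medium (DMEM with 10% FBS) and fluorescence was read directly at Ex/Em 405/460 nm. Signals were expressed as fluorescence equivalents of triamterene, with DMSO vehicle as control.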

[5] = qHTS assay to test for compound auto fluorescence at 590 nm (red) in HepG2 cell free culture (AID 720684)
Procedure, shortened: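 Readout: intrinsic compound fluorescence at 590 nm emission after 540 nm excitation, scaled to Rose Bengal sodium. Matrix was cell-free MEM with 10% FBS; DMSO vehicle wells served as control.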

[6] = qHTS assay to test for compound auto fluorescence at 535 nm (green) in HepG2 cell free culture (AID 720686)
[7] = qHTS assay to identify small molecule antagonists of the thyroid receptor (TR) signaling pathway (AID 743065); further: series mostly up to about 70 µM; nearly all actives have a fitted effect of over 55% in size
Procedure, shortened: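 GH3.TRE-Luc rat pituitary cells carrying two TR response elements driving luciferase were plated for 4 h, given compound plus 1 nM T3 (final), and incubated 23.5 h at 37 C. ONE-Glo luminescence measured reporter inhibition; CellTiter-Fluor fluorescence tracked cytotoxicity.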

[8] = target: Estrogen receptor (Homo sapiens) (UniProt P03372); assay: qHTS assay to identify small molecule agonists of the estrogen receptor alpha (ER-alpha) signaling pathway (AID 743075; calls by dose curve;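 further: HEK293 GripTite cells with ER-alpha and UAS-driven beta-lactamase reporter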; further: potency means the concentration at half of the fitted maximal effect)
Chain of Estrogen receptor (Homo sapiens) (P03372 whole entry, looked up): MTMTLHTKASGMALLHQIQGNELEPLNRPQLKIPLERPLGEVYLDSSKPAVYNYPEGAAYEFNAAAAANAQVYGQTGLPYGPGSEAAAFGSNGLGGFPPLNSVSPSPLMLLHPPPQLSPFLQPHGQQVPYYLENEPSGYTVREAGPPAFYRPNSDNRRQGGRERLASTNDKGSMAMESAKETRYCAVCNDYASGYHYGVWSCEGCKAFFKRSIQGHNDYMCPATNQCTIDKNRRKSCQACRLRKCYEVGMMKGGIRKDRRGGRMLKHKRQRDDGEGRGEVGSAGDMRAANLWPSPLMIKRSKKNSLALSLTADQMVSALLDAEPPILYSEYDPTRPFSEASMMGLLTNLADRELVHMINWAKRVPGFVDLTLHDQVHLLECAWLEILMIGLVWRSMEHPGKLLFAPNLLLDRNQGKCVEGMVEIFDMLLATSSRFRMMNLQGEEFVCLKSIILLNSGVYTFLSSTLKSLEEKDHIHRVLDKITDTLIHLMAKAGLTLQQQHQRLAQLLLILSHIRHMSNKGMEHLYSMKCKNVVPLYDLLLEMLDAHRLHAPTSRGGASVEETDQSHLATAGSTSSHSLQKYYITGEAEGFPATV

[9] = target: Estrogen receptor (Homo sapiens) (UniProt P03372); assay: qHTS assay to identify small molecule agonists of the estrogen receptor alpha (ER-alpha) signaling pathway using the BG1 cell line (AID 743079); further: nearly all actives have a fitted effect of over 20% in size; further: potency means the concentration at half of the fitted maximal effect
[10] = qHTS assay to identify small molecule antagonists of the estrogen receptor alpha (ER-alpha) signaling pathway using the BG1 cell line (AID 743080; calls by dose curve;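 further: BG1 cells stimulated with 17beta-estradiol alongside compound; series mostly up to about 70 µM; nearly all actives have a fitted effect of over 25% in size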)
Procedure, shortened: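 Readout is ONE-Glo luminescence, taken 30 min at room temperature after reagent addition, preceded by a CellTiter-Fluor viability read; BG1-Luc-4E2 cells had received compound and 17beta-estradiol for 21.5 h at 37 C.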

[11] = target: Aryl hydrocarbon receptor (Homo sapiens) (UniProt P35869); assay: qHTS assay to identify small molecule that activate the aryl hydrocarbon receptor (AhR) signaling pathway (AID 743085);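 further: HG2L7.5c1 human HepG2 liver cells with stably integrated DRE-driven firefly reporter; series mostly up to about 70 µM; nearly all actives have a fitted effect of over 15% in size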
Chain of Aryl hydrocarbon receptor (Homo sapiens) (P35869 whole entry, looked up): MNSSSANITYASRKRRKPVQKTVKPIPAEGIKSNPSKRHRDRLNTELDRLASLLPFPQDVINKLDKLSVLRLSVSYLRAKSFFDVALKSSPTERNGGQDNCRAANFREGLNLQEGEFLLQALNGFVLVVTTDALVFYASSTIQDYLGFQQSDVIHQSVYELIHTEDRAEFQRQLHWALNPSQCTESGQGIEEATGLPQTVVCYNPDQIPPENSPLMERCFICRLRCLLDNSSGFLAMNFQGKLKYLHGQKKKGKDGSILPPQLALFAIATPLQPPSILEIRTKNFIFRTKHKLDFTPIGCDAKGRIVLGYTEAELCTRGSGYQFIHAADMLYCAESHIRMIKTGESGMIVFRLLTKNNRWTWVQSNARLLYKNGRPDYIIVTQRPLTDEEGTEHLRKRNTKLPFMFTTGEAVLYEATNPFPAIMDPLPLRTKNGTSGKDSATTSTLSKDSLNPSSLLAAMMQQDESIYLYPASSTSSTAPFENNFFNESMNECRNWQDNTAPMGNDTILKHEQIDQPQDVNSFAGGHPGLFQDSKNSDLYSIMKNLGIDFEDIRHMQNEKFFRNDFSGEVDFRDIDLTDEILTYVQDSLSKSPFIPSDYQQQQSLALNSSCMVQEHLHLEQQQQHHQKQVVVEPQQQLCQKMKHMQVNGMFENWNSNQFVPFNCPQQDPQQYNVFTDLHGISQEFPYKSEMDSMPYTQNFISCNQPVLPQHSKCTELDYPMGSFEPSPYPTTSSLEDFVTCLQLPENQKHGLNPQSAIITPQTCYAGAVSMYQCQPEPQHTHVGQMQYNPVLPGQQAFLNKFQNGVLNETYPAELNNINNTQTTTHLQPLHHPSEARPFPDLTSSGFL
Procedure, shortened: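 Cell line HG2L7.5c1 (human hepatoma, 20× DRE-luc). Plated, 5 h 37C, compound/DMSO added, 24 h 37C. CellTiter-Fluor 30 min 37C → fluorescence; then ONE-Glo 30 min RT → luminescence.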

[12] = target: Peroxisome proliferator-activated receptor gamma (Homo sapiens) (UniProt P37231); assay: qHTS assay to identify small molecule agonists of the peroxisome proliferator-activated receptor gamma (PPARg) signaling pathway (AID 743094; active means well fitted activation curve with a large enough effect in the signal ratio in the repeat runs, not every such curve was filed as active; inconclusive means weak or mixed curves, or effect the other way; inactive means no such curve, though single readings can be large or run the other way; the % refers to the signal ratio)
Chain of Peroxisome proliferator-activated receptor gamma (Homo sapiens) (P37231 whole entry, looked up): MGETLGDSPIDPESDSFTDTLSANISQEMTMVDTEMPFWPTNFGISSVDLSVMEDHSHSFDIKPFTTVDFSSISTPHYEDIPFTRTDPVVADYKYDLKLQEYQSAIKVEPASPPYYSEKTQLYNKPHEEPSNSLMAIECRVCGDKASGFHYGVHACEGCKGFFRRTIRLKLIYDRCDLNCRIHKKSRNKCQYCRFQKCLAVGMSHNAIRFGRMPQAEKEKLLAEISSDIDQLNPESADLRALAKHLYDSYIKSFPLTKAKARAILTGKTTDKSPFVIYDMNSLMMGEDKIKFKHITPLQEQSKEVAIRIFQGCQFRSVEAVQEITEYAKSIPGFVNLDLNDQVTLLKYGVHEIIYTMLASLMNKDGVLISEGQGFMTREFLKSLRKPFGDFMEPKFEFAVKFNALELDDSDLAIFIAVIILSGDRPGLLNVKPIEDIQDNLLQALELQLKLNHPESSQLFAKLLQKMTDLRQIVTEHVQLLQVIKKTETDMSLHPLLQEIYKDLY
Procedure, shortened: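 Agonist activity was taken from a beta-lactamase reporter (FRET substrate, 1 h at room temperature) in HEK293H cells carrying a PPARg UAS-bla construct. Compounds in DMSO were incubated 17 h at 37C after a 5 h cell pre-incubation.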

[13] = target: Nuclear receptor subfamily 1 group I member 2 (Homo sapiens) (UniProt O75469); assay: CYP3A4 induction through human pregnane X receptor (PXR) by small molecules, qHTS assay (AID 1346984); further: nearly all actives have a fitted effect of over 40% in size
Procedure, shortened: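 Read-out is luminescence after One-Glo addition, following a 3 hr, 37C incubation with Luciferin-IPA CYP3A4 substrate (3uM final). Before that, compounds were on DPX-2 cells (HepG2 co-transfected with PXR element plus CYP3A4-promoter luciferase) for 24 hr at 37C.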

[14] = target: Nuclear receptor subfamily 1 group I member 2 (Homo sapiens) (UniProt O75469); assay: Human pregnane X receptor (PXR) activation by small molecules, qHTS assay (AID 1346985); further: nearly all actives have a fitted effect of over 40% in size
Procedure, shortened: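 DPX-2 cells (HepG2 co-transfected with a PXR response element and a CYP3A4-promoter luciferase construct) were seeded at 2,000 per well, rested 5 hr at 37C, then exposed to DMSO-dissolved compounds for 24 hr. Activation was read as luciferase luminescence.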

[15] = target: Glucocorticoid receptor (Homo sapiens) (UniProt P04150); assay: qHTS assay to identify small molecule agonists of the glucocorticoid receptor (GR) signaling pathway (AID 720691; active means well fitted activation curve with a large enough effect in the signal ratio in the repeat runs, not every such curve was filed as active; inconclusive means weak or mixed curves, or effect the other way; inactive means no such curve, though single readings can be large or run the other way; the % refers to the signal ratio)
Chain of Glucocorticoid receptor (Homo sapiens) (P04150 whole entry, looked up): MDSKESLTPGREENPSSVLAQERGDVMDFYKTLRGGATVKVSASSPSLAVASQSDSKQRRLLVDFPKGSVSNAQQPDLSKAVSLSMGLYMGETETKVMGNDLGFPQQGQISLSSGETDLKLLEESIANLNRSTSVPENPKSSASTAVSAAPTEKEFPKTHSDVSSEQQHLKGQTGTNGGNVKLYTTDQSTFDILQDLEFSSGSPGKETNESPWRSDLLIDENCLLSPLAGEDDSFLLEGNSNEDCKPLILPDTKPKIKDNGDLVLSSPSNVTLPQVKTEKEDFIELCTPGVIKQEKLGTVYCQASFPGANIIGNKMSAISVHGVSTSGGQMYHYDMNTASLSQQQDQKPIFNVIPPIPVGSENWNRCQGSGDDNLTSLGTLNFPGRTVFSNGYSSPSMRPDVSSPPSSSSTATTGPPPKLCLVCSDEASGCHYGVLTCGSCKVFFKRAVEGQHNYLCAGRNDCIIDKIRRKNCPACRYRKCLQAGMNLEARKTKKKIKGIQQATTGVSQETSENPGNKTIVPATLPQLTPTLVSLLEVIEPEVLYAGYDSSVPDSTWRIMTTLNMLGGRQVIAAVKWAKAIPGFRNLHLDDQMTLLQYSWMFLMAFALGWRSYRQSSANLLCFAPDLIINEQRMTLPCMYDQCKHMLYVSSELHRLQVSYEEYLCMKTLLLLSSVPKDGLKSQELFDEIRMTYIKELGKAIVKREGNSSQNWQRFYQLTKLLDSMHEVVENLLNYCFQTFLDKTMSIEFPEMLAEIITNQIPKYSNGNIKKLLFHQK
Procedure, shortened: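 Agonist-mode qHTS in HeLa cells stably expressing a glucocorticoid-response-element beta-lactamase reporter. Fluorescence intensity read with FRET substrate (2 h, room temperature) after 18 h compound treatment at 37 C.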

[16] = qHTS assay for identifying genotoxic compounds that show differential cytotoxicity against isogenic chicken DT40 cell lines with known DNA damage response pathways - Rev3 mutant cell line (AID 743014); further: nearly all actives have a fitted effect of over 55% in size; further: potency means the concentration at half of the fitted maximal effect
[17] = qHTS assay for identifying genotoxic compounds that show differential cytotoxicity against isogenic chicken DT40 cell lines with known DNA damage response pathways - Rad54/Ku70 mutant cell line (AID 743015); further: nearly all actives have a fitted effect of over 60% in size
[18] = qHTS assay to identify small molecule antagonists of the androgen receptor (AR) signaling pathway using the MDA cell line - cell viability counter screen (AID 743041; further: nearly all actives have a fitted effect of over 45% in size)
Procedure, shortened: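 qHTS viability read-out; MDA-kb2 AR-luc; R1881-stimulated; 16 h exposure at 37C, 0% CO2; CellTiter-Fluor, 30 min; fluorescence intensity.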

[19] = qHTS assay to identify small molecule antagonists of the thyroid receptor (TR) signaling pathway - cell viability counter screen (AID 743064); further: nearly all actives have a fitted effect of over 50% in size
Procedure, shortened: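 Fluorescence from CellTiter-Fluor, added after 23.5 h exposure at 37 °C, reported viability of GH3.TRE-Luc cells co-treated with compound and 1 nM T3. Measured in the same wells as the luciferase TR readout.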

[20] = qHTS assay to identify small molecule antagonists of the glucocorticoid receptor (GR) signaling pathway - cell viability counter screen (AID 720693); further: nearly all actives have a fitted effect of over 55% in size

Structure (SMILES)	Potency [1]	Potency [2]	outcome [3]	Potency [4]	outcome [5]	Potency [6]	Potency [7]	Potency [8]	Potency [9]	Potency [10]	Potency [11]	Potency [12]	Potency [13]	Potency [14]	Potency [15]	Potency [16]	Potency [17]	Potency [18]	Potency [19]	Potency [20]
CCC(=O)O[C@]1(c2ccccc2)CCN(C)C[C@H]1C	inactive	inactive	inactive	inactive	inactive	inactive	inactive	inactive	inactive	inactive	inactive	inactive	inactive	inactive	–	–	–	–	–	–
CCNCC(O)c1cccc(O)c1 (stereo not drawn)	inactive	inactive	inactive	–	inactive	–	inactive	inactive	inactive	inactive	inactive	inactive	inactive	inactive	inactive	inactive	inactive	inactive	inactive	–
O=S(=O)(O)c1cc(O)ccc1O	inactive	–	inactive	inactive	–	inactive	inactive	–	–	–	–	–	–	–	inactive	inactive	inactive	inactive	inactive	–
COc1ccc(OC)c([C@@H](O)[C@H](C)N)c1	inactive	inactive	inactive	–	inactive	inactive	inactive	inactive	inactive	inactive	inactive	inactive	inactive	inactive	inactive	inactive	inactive	inactive	–	inactive
CCC(=O)O[C@@](Cc1ccccc1)(c1ccccc1)[C@@H](C)CN(C)C	inactive	–	inactive	inactive	inactive	inactive	–	–	–	–	–	–	inactive	inactive	–	inactive	–	inactive	–	inactive
CC1(C)S[C@@H]2[C@H](N)C(=O)N2[C@H]1C(=O)O	inactive	inactive	inactive	inactive	inactive	–	inactive	inactive	inactive	inactive	inactive	inactive	inactive	inactive	inactive	inactive	inactive	–	inactive	–
CC(=O)O[C@H]1C[C@H](O[C@H]2[C@@H](O)C[C@H](O[C@H]3[C@@H](O)C[C@H](OC4CC[C@@]5(C)[C@H](CC[C@@H]6[C@@H]5CC[C@]5(C)[C@@H](C7=CC(=O)OC7)CC[C@]65O)C4)O[C@@H]3C)O[C@@H]2C)O[C@H](C)[C@H]1O[C@@H]1O[C@H](CO)[C@@H](O)[C@H](O)[C@H]1O (stereo partly drawn)	393 nM (active)	inactive	–	–	inactive	–	–	inactive	–	–	inactive	–	inactive	inactive	inactive	473 nM (active)	–	–	inactive	–
C[N+]1([O-])[C@@H]2CC(OC(=O)[C@H](CO)c3ccccc3)C[C@H]1[C@@H]1O[C@@H]12 (stereo partly drawn)	inactive	inactive	inactive	inactive	inactive	inactive	inactive	inactive	inactive	inactive	–	inactive	inactive	inactive	inactive	inactive	inactive	–	inactive	inactive
CCC1(CC)C(=O)NC(=O)N(C)C1=O	inactive	–	inactive	inactive	inactive	inactive	inactive	inactive	inactive	inactive	inactive	inactive	inactive	inactive	inactive	inactive	inactive	–	–	inactive
Oc1c(Cl)cc(Cl)cc1Cl	17 µM (active) and 48.6 µM (active)	inactive	–	inactive	inactive	–	–	–	–	–	–	–	–	–	–	–	–	–	–	–
CCC1(C)CC(=O)NC(=O)C1	inactive	inactive	inactive	inactive	inactive	inactive	inactive	inactive	inactive	–	inactive	inactive	inactive	inactive	inactive	inactive	inactive	inactive	–	inactive
CC(=O)O[C@H]1CC[C@H]2[C@@H]3CCC4=CC(=O)CCC4=C3C=C[C@]12C	inactive	inactive	inactive	–	inactive	inactive	inactive	2680 nM [inconclusive] (active)	531 nM (active)	inactive	–	inactive	inactive	inactive	inactive	–	–	inactive	inactive	–
CN(C)CCCCCCN(C)C	inactive	–	inactive	–	inactive	inactive	–	–	–	–	inactive	–	–	–	inactive	inactive	inactive	inactive	inactive	inactive
C[C@]12CC[C@H](OS(=O)(=O)O)CC1=CC[C@@H]1[C@@H]2CC[C@]2(C)C(=O)CC[C@@H]12	–	inactive	inactive	inactive	–	inactive	–	inactive	13300 nM (active)	inactive	inactive	inactive	inactive	inactive	inactive	inactive	–	inactive	inactive	inactive
CCCCCCCCCC(=O)O[C@H]1CC[C@H]2[C@@H]3CCC4=CC(=O)CC[C@]4(C)[C@H]3CC[C@]12C	inactive	inactive	–	inactive	inactive	inactive	inactive	10700 nM [inconclusive] (active)	335 nM (active)	inactive	inactive	inactive	inactive	inactive	inactive	inactive	inactive	inactive	–	inactive
O=C1CN(O)C(c2ccccc2)=c2cc(Cl)ccc2=N1	inactive	inactive	inactive	inactive	inactive	inactive	inactive	–	–	–	inactive	inactive	inactive	inactive	inactive	inactive	inactive	–	inactive	inactive
CCC(N)Cc1c[nH]c2ccccc12 (stereo not drawn)	21100 nM (active)	–	inactive	–	inactive	–	–	–	–	inactive	–	inactive	inactive	inactive	–	inactive	–	inactive	–	–
